# Results taken from PubChem BioAssay AID589 (National Center for Advancing Translational Sciences (NCATS), 2007).
# Among all 59,000 compounds or so, about 6,200 (11%) were called active. Inconclusive results (about 9%) are left out. No stated cut-off is given here; in the data, active means max dye-equivalent concentration above about 10 nM; inconclusive means mostly about 1.1 nM to 9.6 nM; inactive means weaker than that. This excerpt belongs to a sample that is enriched for actives.
# Assay: qHTS Assay for Spectroscopic Profiling in 4-MU Spectral Region
# Settings: compound autofluorescence, 340/450 nm, 4-MU equivalents; stronger effect = higher value
# How it was run: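 Compounds in 100 mM Tris, pH 8.0, incubated 15 min at room temperature, then fluorescence read at 340 nm excitation/450 nm emission. Signal converted to 4-MU dye-equivalent concentration using an on-plate six-point 4-MU standard curve.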
row,Structure (SMILES),max dye-equivalent concentration
1,O=C1CCCc2c1[nH]c1ccc(Br)cc21,inactive
2,CCOC(=O)C1=C(CNC2CCCCC2)NC(=O)NC1c1cc(C)ccc1C (configuration not stated),inactive
3,Cc1cc(=O)n2c3c(cccc13)CCC2,inactive
4,CCOC(=O)N1CCN(CC(=O)c2c(C)[nH]c3ccccc23)CC1,inactive
5,COc1ccc(-c2cc(C(F)(F)F)nc(SCCC(=O)NCc3ccco3)n2)cc1,inactive
6,Cc1cc(C)n2nc(C(=O)Oc3ccc4c(c3)OCO4)nc2n1,inactive
7,CCOC(=O)c1cc(-c2ccc(Cl)s2)nc2c1c(C)nn2C,180 nM (active)
8,O=C(O)Cc1ccc(NC(=O)c2cccs2)cc1,inactive
9,COC(=O)c1ccccc1NC(=O)Cn1nc(C(F)(F)F)c2c1CCC2,inactive
10,O=C(Nc1cccc(OCC(=O)N2CCOCC2)c1)C1CCCCC1,inactive
11,O=C(Oc1ccc2c(c1)CCC2)N1CCOCC1,inactive
12,CCOc1cccc(-c2nnc3sc(COc4ccc(OC)cc4)nn23)c1,inactive
13,O=C(Nc1ccc(-c2nnc(-c3ccccc3)o2)cc1)C1CCCO1 (configuration not stated),inactive
14,CCOC(=O)c1[nH]c2ccc(OC)cc2c1NC(=O)CCN1CCN(Cc2ccccc2)CC1,57 nM (active)
15,FC(F)(F)c1cc(-c2cccs2)nc(NCc2ccco2)n1,20 nM (active)
16,Cc1cccc(-n2ncc3c(N4CCc5ccccc54)ncnc32)c1,18 nM (active)
17,FC(F)(F)c1ccccc1-c1nc(-n2ccnc2)c2ccccc2n1,inactive
18,O=C(NCCN=C1NS(=O)(=O)c2ccccc21)c1ccc(S(=O)(=O)N2CCOCC2)cc1,inactive
19,CCc1c(C)sc(NC(=O)c2ccc(Br)o2)c1C(=O)OC,96 nM (active)
20,Cc1cc(Cl)c(S(=O)(=O)NCCC(=O)O)cc1OCC(N)=O,inactive
21,COC(=O)c1cc(Cl)c(NC(=O)c2ccco2)cc1OC,inactive
22,Cc1ccc(CNC(=O)CN2CCN(Cc3ccc(Cl)cc3)C2=O)cc1,inactive
23,O=C1CC(c2cccc(Br)c2)C2=C(CCCC2=O)N1 (configuration not stated),43 nM (active)

row,Structure (SMILES),max dye-equivalent concentration
1,CCCCC[C@H](O)CCCC(=O)O,inactive
2,O=C(NCc1ccco1)c1nc2ncccn2n1,inactive
3,Cc1noc(C)c1C(=O)OCC(=O)/C=C1\N(C)c2ccccc2C1(C)C,150 nM (active)
4,O=c1c(-c2cc(F)cc(F)c2)nc2cnc(Oc3ccccc3)nc2n1C[C@H]1CCCO1,12 nM (active)
5,CCCC(=O)Nc1ccc2c(c1)nc1n2CCSC1,inactive
6,CCOc1ccc(CNC(=O)C2CCC(=O)N2C2CCCC2)cc1OC (configuration not stated),inactive
7,Cc1cccn2c(=O)c3cc(C#N)c(=NC(=O)c4cccnc4)n(CC4CCCO4)c3nc12 (configuration not stated),3400 nM (active)
8,COCCNc1ccnc(-c2cccc(NS(C)(=O)=O)c2)n1,inactive
9,C=CCn1c(C(C)NC(=O)CC)nc2ccccc21 (configuration not stated),inactive
10,O=C(c1cc(C(F)(F)F)cc(C(F)(F)F)c1)N1CCC2(CC1)CN(c1ccncc1)C2,inactive
11,Cn1cccc1C(=O)N1CCC2(CC1)CN(c1cccc(-c3ccccc3)c1)C2,inactive
12,CCCC(=O)NC(C)C(c1cccs1)N1CCN(c2ccccc2)CC1 (configuration not stated),inactive
13,CCC(=O)Nc1nc(OC)cc(OC)n1,inactive
14,COc1ccc(Cl)cc1NC(=O)c1oc(C)nc1C,15 nM (active)
15,O=C(NC1CC2CCCC(C1)N2C(=O)N1CCCCC1)C1CCCCC1 (configuration not stated),inactive
16,Cc1noc(C)c1CSc1nnc2ccc3ccccc3n12,inactive
17,CCCn1nnc2sc3c(c2c1=O)CCC(C)C3 (configuration not stated),33 nM (active)
18,CC(C)C1Cc2c(sc3c2c(=O)n(-c2ccccc2)c2nncn32)CO1 (configuration not stated),inactive
19,Cc1ccc(C(=O)N2CCCCCC2)cc1Br,inactive
20,COC(=O)c1ccccc1NC(=O)c1ccccc1NS(C)(=O)=O,inactive
21,COc1ccc(Cn2c(=O)sc3ccccc32)cc1OC,inactive
22,CN1[C@H]2CC(OC(=O)[C@@H](CO)c3ccccc3)C[C@H]1[C@H]1O[C@H]12 (some centres not stated),inactive
23,CCCS(=O)(=O)N1CCN(C(=O)c2cccs2)CC1,inactive

row,Structure (SMILES),max dye-equivalent concentration
1,Cc1cc(C)c(C#N)c(SCc2ccc3c(c2)OCO3)n1,inactive
2,O=C(CSc1nnc(-c2cccnc2)n1Cc1ccco1)c1ccc(Cl)cc1,inactive
3,COc1ccc(Cc2nnc(NC(=O)Cc3cccs3)s2)cc1,inactive
4,COc1cccc(Cn2c(=O)c(CCc3ccccc3)nc3cnc(N(C)C)nc32)c1,22 nM (active)
5,COc1cccc(NC(=O)C2CCCN2C(=O)OCc2ccccc2)c1 (configuration not stated),inactive
6,COc1ccc(CCNS(=O)(=O)c2ccc(F)cc2)cc1OC,inactive
7,COc1cccc(NC(=O)c2ccccc2SC)c1,inactive
8,Cc1ccccc1-c1nc(N(C)Cc2ccco2)c2ccccc2n1,inactive
9,COc1ccc(C(=O)N2CCC3(CCCN(C(c4ccccc4)c4ccccc4)C3)CC2)cc1,inactive
10,Cn1nc(-c2ccc(N3CCOCC3)c(NC(=O)c3ccccc3)c2)c2ccccc2c1=O,inactive
11,Nc1ccc2c3c(cccc13)C(=O)NC2=O,inactive
12,CCOC(=O)C1CCN(C(=O)C2CCN(S(=O)(=O)CC)CC2)CC1,inactive
13,CC(C(=O)N1CCOCC1)N1c2cccc3cccc(c23)S1(=O)=O (configuration not stated),74 nM (active)
14,C=CCn1c(COc2cccc3cccnc23)nnc1SCC(=O)OC,inactive
15,O=c1cc(CO)oc(CN2CCC(Cc3ccccc3)CC2)c1O,inactive
16,Cc1ccc(-c2c3c(=O)n(C)c(=O)n(C)c3cn2-c2ccccc2O)cc1,inactive
17,O=C(c1ccccc1)c1ccc(OC(=O)N2CCCC2)cc1,inactive
18,COc1ccccc1NC(=O)c1ccc(C)s1,inactive
19,CCCc1nc(-c2ccccc2O)n(-c2ccccc2)n1,inactive
20,Cc1cccn2c(=O)c3cc(C(=O)NCc4ccccn4)n(C)c3nc12,190 nM (active)
21,COc1ccc(OCCCC(=O)Nc2nnc(C3CCCO3)s2)cc1 (configuration not stated),inactive
